The full list was thinned out, with hits kept by preference.
MITF inh = blocks MITF activity | TRPM1 promoter luciferase, luminescence, 24 h | inhibition, % (no concentration beside the values) | 37,000 tested, 0.28% active; in the data active = inhibition above about 85%;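 also: human melanocyte line stably carrying TRPM1 promoter luciferase reporter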
YB-1 expression = YB-1 expression inhibition; AID 434959; 30,000 tested, 0.37% active; delta delta Cp (YB-1 minus CDIP) (no concentration beside the values); U2OS, qRT-PCR YB-1 vs CDIP delta delta Cp, 16 h; hits give high values; zero = DMSO, each unit about twofold;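 active = delta delta Cp rounded down to an integer at or above 3, about 3 SD of DMSO wells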;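 also: higher means less YB-1 transcript or more CDIP transcript relative to DMSO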
Shh pathway inh = blocks Sonic Hedgehog signaling | Shh-LIGHT2 Gli-luciferase reporter, 30 h | inhibition, % (no concentration beside the values) | 22,000 tested, 2.1% active;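 active = mean inhibition across valid replicates above about 65%, limit read from the data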;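 also: pathway switched on by Shh-conditioned medium diluted 1 in 25 in low serum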
Numbers without * were called inactive.

Results for Cc1ccc(OC(=O)OCSc2nn[nH]n2)cc1 ?
MITF inh: 21; YB-1 expression: -0.4; Shh pathway inh: inconclusive

What do the screens show for `CCCC(NS(=O)(=O)c1ccc(C)cc1)C(=O)O` (stereo not given)?
MITF inh: -12

How did COc1ccc(NC(=O)CC(=O)CSc2ccccc2)cc1 do in these assays?
MITF inh: -28; YB-1 expression: 0.069; Shh pathway inh: -1

How did CCc1cc(-c2[nH]ncc2-c2nc(C)cs2)c(O)cc1OC(C)C(=O)NN (stereo not given) do in these assays?
MITF inh: 17; YB-1 expression: 0.31; Shh pathway inh: 59

Results for CNC(=O)CSCc1ccc(Br)cc1 ?
MITF inh: -30; YB-1 expression: 0.23; Shh pathway inh: -57

Results for O=c1cc(CSc2cccc3cccnc23)c2ccc(O)cc2o1 ?
MITF inh: -18; YB-1 expression: -0.084; Shh pathway inh: 7

What do the screens show for `COc1ccc(OC)c(CCCCc2cc(OC)ccc2OC)c1`?
MITF inh: -12; YB-1 expression: 0.12; Shh pathway inh: 2

What do the screens show for `C[C@@H]1CN([C@H](C)CO)C(=O)Cc2cc(NC(=O)CCN3CCOCC3)ccc2O[C@H]1CN(C)Cc1ccc(-c2ccccc2)cc1`?
MITF inh: -26; YB-1 expression: -0.094; Shh pathway inh: 15

Results for COC(=O)C[C@H]1C(C)(C)C2(Cl)O[C@@]34CC2C(=O)[C@]1(C)C3CC[C@]1(C)C4=CC(=O)O[C@H]1c1ccoc1 (stereo not given in full) ?
MITF inh: 8; YB-1 expression: 0.3; Shh pathway inh: 8

Results for CC1C(O)C(N(C)C)CC2COCC21 (stereo not given) ?
MITF inh: -12; YB-1 expression: -0.24; Shh pathway inh: -18

What do the screens show for `C[C@@H]1CCCCO[C@@H](CN(C)C(=O)Nc2ccc(C(F)(F)F)cc2)[C@@H](C)CN([C@H](C)CO)C(=O)c2cc(NS(=O)(=O)c3ccc(Cl)cc3)ccc2O1`?
MITF inh: 44; YB-1 expression: -0.089; Shh pathway inh: 119*

What do the screens show for `C[C@]12CCC3c4ccc(O)cc4CC[C@H]3C1CC[C@H]2O` (stereo not given in full)?
MITF inh: 13; YB-1 expression: 0.38; Shh pathway inh: 5

Results for O=C1C(Cc2ccc(-c3nn[nH]n3)cc2)=C(c2ccccc2)S(=O)(=O)c2ccccc21 ?
MITF inh: 14; YB-1 expression: 0.042; Shh pathway inh: 107*

How did Cn1c(=O)c2c(ncn2CC(O)COc2ccccc2)n(C)c1=O (stereo not given) do in these assays?
MITF inh: 11; YB-1 expression: 0.36

How did CN(C)/C=C/C(=O)c1ccc2c(c1)CCC(C)(C)O2 do in these assays?
MITF inh: 9; YB-1 expression: -0.26; Shh pathway inh: 51

How did C[C@@H]1CCCCO[C@@H](CN(C)Cc2ccccc2)[C@@H](C)CN([C@H](C)CO)C(=O)c2cc(NC(=O)Nc3ccc(F)cc3)ccc2O1 do in these assays?
MITF inh: 31; YB-1 expression: -0.39

Results for C/C(=C\c1ccc(C(=O)O)cc1)c1ccc2c(c1)C(C)(C)CCC2(C)C ?
MITF inh: -27; YB-1 expression: -0.24; Shh pathway inh: 66*

What do the screens show for `COc1ccc(CC(=O)N(CC#N)CC#N)cc1OC`?
MITF inh: 1; YB-1 expression: -0.11; Shh pathway inh: -6

How did O=C1/C(=C/c2ccc(-c3nn[nH]n3)cc2)C(c2ccccc2)Oc2ccccc21 (stereo not given) do in these assays?
MITF inh: 11; YB-1 expression: 0.065; Shh pathway inh: 74*

What do the screens show for `CCN(CC)c1c(C#N)c(SCC(=O)c2cccs2)cc2c1CCCC2`?
MITF inh: 8; YB-1 expression: 0.65; Shh pathway inh: 81*

What do the screens show for `CC(C)(C)C(/C=C/c1ccc(Cl)cc1Cl)n1nnnc1C(C)(C)N1CCOCC1` (stereo not given)?
MITF inh: -5; YB-1 expression: 0.34; Shh pathway inh: 21

What do the screens show for `C[C@H]1CN([C@@H](C)CO)C(=O)Cc2cc(NC(=O)CCN3CCOCC3)ccc2O[C@@H]1CN(C)Cc1ccc(-c2ccccc2)cc1`?
MITF inh: -12; YB-1 expression: 0.39; Shh pathway inh: 65*

Results for COc1c(-c2coc3cc4c(cc3c2=O)CC(O)C(C)(C)O4)ccc2c1C=CC(C)(C)O2 (stereo not given) ?
MITF inh: 99*; YB-1 expression: 0.11; Shh pathway inh: 91*

What do the screens show for `CN1C=C(c2ccccc2)N(c2ccccc2)C1`?
MITF inh: -1; YB-1 expression: -0.032; Shh pathway inh: -38

How did COc1ccc(S(=O)(=O)N(C)C[C@@H]2Oc3ccc(NS(=O)(=O)c4ccc(F)cc4)cc3C(=O)N([C@@H](C)CO)C[C@@H]2C)cc1 do in these assays?
MITF inh: 7; YB-1 expression: 19*

How did CCNC(=O)Oc1ccccc1 do in these assays?
MITF inh: -40; YB-1 expression: -0.16; Shh pathway inh: -16

How did COC(=O)CCCCCCC(=O)N/N=C/c1ccc([N+](=O)[O-])s1 do in these assays?
YB-1 expression: 0.22

What do the screens show for `CC1OC(OC2C(O)C(CO)OC(O[C@H]3CC[C@@]4(C)C(CC[C@]5(C)C4CC=C4C6CC(C)(C)CC[C@]6(C(=O)OC6OCC(OC7OCC(O)C(O)C7O)C(O)C6O)CC[C@]45C)C3(C)C)C2O)C(O)C(OC2OCC(O)(CO)C2O)C1O` (stereo not given in full)?
MITF inh: -9; YB-1 expression: -0.087; Shh pathway inh: 40

Results for COc1ccc(C(=O)NC(c2ccccc2)c2ccccc2)cc1 ?
MITF inh: 7; YB-1 expression: 0.042; Shh pathway inh: 23

Results for CC1=C(/C=C/C(C)=C/C=C/C(C)=C\C(=O)O)C(C)(C)CCC1 ?
MITF inh: -118; YB-1 expression: 0.037; Shh pathway inh: 82*

Results for c1ccc(CN(CCN(Cc2ccccn2)Cc2ccccn2)Cc2ccccn2)nc1 ?
MITF inh: 88*; YB-1 expression: -0.37; Shh pathway inh: -181

Results for Cc1ccc(S(=O)(=O)N(C)C[C@@H]2Oc3ccc(NC(=O)Nc4c(C)noc4C)cc3CC(=O)N([C@H](C)CO)C[C@H]2C)cc1 ?
MITF inh: 4; YB-1 expression: -0.13; Shh pathway inh: -6

Results for CN(C)CCCOc1ccc(/C=N/NC(=O)CCCCCCC(=O)Nc2ccccc2O)cc1 ?
YB-1 expression: 0.19

Results for COc1ccc(-n2c(-c3ccc(Cl)cc3)n[nH]c2=S)cc1 ?
MITF inh: -17; YB-1 expression: 0.24; Shh pathway inh: 5

Results for Cc1ccc(-c2nnc(-n3cnc4cc(C)c(C)cc43)c3ccccc23)cc1 ?
MITF inh: 22; YB-1 expression: 3.8*

Assay outcomes as filed in PubChem BioAssay.
